Compound activity: PubChem, National Center for Advancing Translational Sciences (NCATS)
D3 antag: D3 dopamine receptor (human) antagonism; D3R cells, DiscoveRx beta-arrestin luminescence, antagonist mode; stronger effect = lower value; max response, negative = inhibition, %; actives 2.5% (n = 360,000); in the data active = max response below about -50%; also: % is scaled to controls: 0 for no effect and ±100 for the full control effect
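Cells expressing the human receptor were seeded at 1500 cells/well, incubated overnight at 37 degrees C in 5% CO2, then exposed to library compounds with dopamine controls for 90 minutes at 37 degrees C before luminescent detection.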
D3 ag: activates the human D3 dopamine receptor; max activation, %; P35462; actives 0.58% (n = 410,000); D3R DiscoveRx beta-arrestin cells, luminescence, 90 min; in the data active = max activation above about 30%; also: 0% is about no effect
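Agonist-mode cell screen: cells plated at 1500/well and incubated overnight at 37 °C, then exposed to library compounds for 90 min at 37 °C. Detection reagent was added for 30–60 min at room temperature, and luminescence was read.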
D1 antag: human D1 dopamine receptor antagonism; actives 3.2% (n = 360,000); HEK293 TREx D1 cells, calcium flux, dopamine EC80; stronger effect = lower value; activity change, negative = inhibition, % at 10 µM; P21728; AID 504652; in the data active = activity change below about -30%; also: % is scaled to controls: 0 for no effect and ±100 for the full control effect
Target sequence (P21728 whole entry, looked up): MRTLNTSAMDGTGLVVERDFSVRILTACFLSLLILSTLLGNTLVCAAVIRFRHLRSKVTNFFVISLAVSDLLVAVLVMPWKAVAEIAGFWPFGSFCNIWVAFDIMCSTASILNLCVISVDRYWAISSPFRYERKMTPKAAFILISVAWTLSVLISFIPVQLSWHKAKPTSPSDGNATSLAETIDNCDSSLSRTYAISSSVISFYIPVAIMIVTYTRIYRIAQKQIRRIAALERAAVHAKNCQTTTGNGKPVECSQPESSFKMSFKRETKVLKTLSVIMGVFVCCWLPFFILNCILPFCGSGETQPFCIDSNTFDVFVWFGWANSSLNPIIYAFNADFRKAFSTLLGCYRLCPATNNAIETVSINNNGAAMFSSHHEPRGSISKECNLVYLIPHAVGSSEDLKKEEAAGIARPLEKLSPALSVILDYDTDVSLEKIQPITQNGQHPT
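Inducible Hek293 Trex D1 cells (tetracycline, overnight, 30 C). Calcium dye 30–90 min RT. Antagonist mode: EC80 dopamine added after 180 s compound read.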
D1 potentiator: potentiators of human D1 dopamine receptor; HEK293 TREx D1 cells, calcium flux, dopamine EC20 potentiation; potentiation, % at 10 µM; actives 0.036% (n = 360,000); in the data active = potentiation above about 30%; also: 0% is about no effect
D1 ag: human D1 receptor agonism. HEK293 T-REx D1 cells, calcium flux, agonist mode. activation, % at 2 µM. actives 1% (n = 360,000); in the data active = activation above about 30%; also: 0% is about no effect
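Agonism was scored from calcium flux recorded over 180 s (1 read/s) after pintool compound addition, following a 10-cycle baseline. Cells were inducible force-coupled HEK293 TREx D1, plated overnight at 30 C and loaded with no-wash calcium dye.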
* = called active by the depositor; ? = inconclusive; nt = not tested or not shown; ! = not active in a repeat. An excerpt weighted towards active compounds, which were near 6.1% of everything screened.

SMILES | D3 antag | D3 ag | D1 antag | D1 potentiator | D1 ag
Cc1ccc(NC(=O)CSc2nnc(-c3cc4occc4n3C)n2-c2ccccc2C)c(Cl)c1 | nt | -2 | -14 | 4 | 2
CC(C)CC1(C)N=C(c2ccccc2)C(=S)N1 (centres undefined) | 5 | 0 | -40* | -9 | 2
CC(C)Oc1ccc(C(CC(=O)NCCCN(C)C)c2ccc(F)cc2)cc1 (centres undefined) | -13 | -6 | -37* | -7 | 2
Cc1ccc(CNC(=O)c2ccc(N3CCC4(CC3)CC(c3ccccc3)=NO4)c([N+](=O)[O-])c2)cc1 | -61* | -5 | -4 | 0 | 0
CC(C)NC(=O)CN1C(=O)CSc2ccc(S(=O)(=O)N3CCCC3)cc21 | -14 | -2 | -13 | 1 | 8
CCCCCCN1CCN(C2CN(Cc3cn(Cc4ccccc4)nn3)S(=O)(=O)C2)CC1 (centres undefined) | -51* | -10 | nt | nt | nt
Cc1ccc2nc(N(CCN(C)C)C(=O)c3ccc4c(c3)OCCO4)sc2c1 | -7 | -20 | -12 | -11 | 7
O=C(CCN1CCc2ccccc2C1)Nc1ccccc1F | -78* | 0 | 5 | -6 | 0
C=CCN(CC=C)CC(O)CN(c1cc([N+](=O)[O-])ccc1OC)S(=O)(=O)c1ccccc1 (centres undefined) | -84* | -41 | 2 | -4 | 3
CC1=NN(C(N)=S)C(=O)C1N=Nc1ccccc1O (centres undefined) | 2 | 0 | 10 | -3 | 11
CN(C)c1ccc(CNc2nc(-c3ccco3)nn2S(=O)(=O)c2ccc3ccccc3c2)cc1 | nt | 4 | 3 | -1 | -2
Cc1ccc(-n2ncc3c2CCCC3NC(=O)CSc2ccccn2)cc1C (centres undefined) | -6 | -3 | -22 | 4 | 7
CC1CCN(c2nc(-c3ccccc3O)nc3ccccc23)CC1 | -26 | -7 | 11 | -8 | 3
O=C(Nc1cccc([N+](=O)[O-])c1)Nc1ccc2c(c1)OCCO2 | -11 | -6 | -40* | -7 | 18
COc1ccccc1NC1=C(C)C(=O)CC1 | 5 | -2 | 1 | 0 | -3
CCCCN1C(=O)C(CC(=O)NCCCCc2ccccc2)CC(C(=O)N2CCCCCC2)=C1C (centres undefined) | -52* | -11 | nt | nt | nt
Cc1cc(NS(=O)(=O)c2ccc(NC(=O)C(F)(F)F)cc2)nc(C)n1 | -9 | 30* | 5 | 1 | 3
COc1cccc(/C=C/C(=O)NNC(=O)CCN2CCN(Cc3ccccc3)CC2)c1 | -53* | -20 | -10 | -4 | 4
Cc1ccc(C)c(N2CCN(CCCNC(=O)Cn3cccc3C(=O)c3ccccc3C)CC2)c1 | -57* | -8 | -36* | -6 | 26
CCOC(=O)n1ccn(C)c1=S | nt | 7 | nt | nt | nt
COc1ccc(C)cc1Nc1n[n+](-c2ccccc2)c(-c2ccc(SC)cc2)s1 | -3 | 1 | 16 | -1 | 3
COc1ccc(C(=O)Nc2ccc(Nc3ccccc3)cc2)cc1OC | -3 | 1 | -37* | -10 | -1
Brc1ccc(CN2C3=NCCCN3c3ccccc32)cc1 | 6 | 0 | -11 | -10 | 30*
CCc1cc2c(cc3c(=O)n(CC(=O)N4CCC(C)CC4)nc(CC)n32)s1 | nt | 19 | 21 | 2 | 0
Cc1ccccc1CNC(=O)c1nn(-c2ccccc2F)nc1CO | nt | -6 | -2 | 1 | 1
SMILES | D3 antag | D3 ag | D1 antag | D1 potentiator | D1 ag
COc1ccc(-c2cnc(C)o2)cc1S(=O)(=O)Nc1ccc(OC(F)(F)F)cc1 | nt | 5 | 7 | -1 | 1
Cc1ccc(C)c(NC(=S)NNC(=O)c2csc3c2CCC(C)C3)c1 (centres undefined) | -60* | -8 | -22 | -2 | 0
Cc1ccc(S(=O)(=O)N2C[C@H]3[C@H]4C(=O)N(c5ccccc5)C(=O)[C@H]4CC(=O)[C@H]3[C@@H]2c2ccccc2F)cc1 | 13 | 5 | nt | nt | nt
O=C(NCCc1c[nH]c2ccccc12)c1ccc([N+](=O)[O-])cc1 | -26 | -8 | -49* | -9 | 3
OC(COc1ccc(OCC(O)CN2CCN(Cc3ccccc3)CC2)cc1)CN1CCN(Cc2ccccc2)CC1 (centres undefined) | ? | -2 | nt | nt | nt
COc1ccc(-n2cc(C(=O)NCCc3ccc(C)cc3)c3ccccc3c2=O)cc1 | nt | -9 | -39* | -3 | 5
